In the library only some 4.4% were active in any assay of this set; here they are far more common.
USP1-UAF1 inh: Inhibitors of USP1/UAF1: Primary Screen. recombinant USP1/UAF1, Ub-Rhodamine cleavage fluorescence. 0.23% of 390,000 active. Ubiquitin carboxyl-terminal hydrolase 1 (Homo sapiens), O94782. Potency, µM (highest dose often 57.1 µM), inactives show top-dose activity change, negative = inhibition, most hits filed as inhibitors; note: potency is the fitted concentration of half-maximal effect; % is set by controls: 0 for no effect and ±100 for the full control effect; nearly all actives have a fitted effect of over 60% in size
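Step one: compound is pinned into 1nM USP1/UAF1 in HEPES pH 7.8 buffer with TCEP. Step two: 15 min room-temperature incubation. Step three: Ub-Rho (150nM final) starts cleavage, tracked by fluorescence over six one-minute reads.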
TRHR agonist-1: qHTS for Small Molecule Agonists and Allosteric Enhancers of Human TRH Receptor: Primary Screen for Agonists; TRHR cells, calcium flux fluo-8, FDSS agonist mode; activation, % at 2 µM; 0.18% of 360,000 active; AID 493084, 2011; in the data active = activation above about 30%; note: 0% is about no effect
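TRHR-expressing cells loaded with fluo-8 calcium dye; 23 nL library compound pin-transferred, kinetic FDSS fluorescence (Ex 480/Em 530) recorded about 180 s for agonist-induced calcium release, before a 10 nM TRH EC20 addition for potentiator mode.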
D1 PAM: Potentiators of Human D1 Dopamine Receptor: qHTS; D(1A) dopamine receptor (Homo sapiens), P21728; HEK293 TREx D1 cells, calcium flux, dopamine EC20 potentiation; potentiation, % at 10 µM; 0.036% of 360,000 active; AID 504651, 2011; in the data active = potentiation above about 30%; note: 0% is about no effect
Target sequence (P21728 whole entry, looked up): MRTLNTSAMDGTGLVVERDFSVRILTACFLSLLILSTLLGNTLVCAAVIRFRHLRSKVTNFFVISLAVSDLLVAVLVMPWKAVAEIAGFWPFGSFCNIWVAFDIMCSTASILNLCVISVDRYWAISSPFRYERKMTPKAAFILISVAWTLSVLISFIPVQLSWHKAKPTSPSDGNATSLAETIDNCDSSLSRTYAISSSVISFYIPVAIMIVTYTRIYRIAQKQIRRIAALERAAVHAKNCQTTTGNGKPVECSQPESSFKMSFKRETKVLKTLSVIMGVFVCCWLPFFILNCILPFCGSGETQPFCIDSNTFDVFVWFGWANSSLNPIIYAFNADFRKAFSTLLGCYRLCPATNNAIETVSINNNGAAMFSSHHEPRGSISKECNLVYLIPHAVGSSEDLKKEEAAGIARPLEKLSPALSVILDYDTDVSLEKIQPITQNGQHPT
TRHR enhancer-1: qHTS for Small Molecule Agonists and Allosteric Enhancers of Human TRH Receptor: Primary Screen for Enhancers; 0.66% of 360,000 active; Thyrotropin-releasing hormone receptor (Homo sapiens), P34981; AID 493056, 2011; TRHR cells, fluo-8 calcium fluorescence, EC20 TRH enhancement; enhancement, % at 2 µM; in the data active = enhancement above about 30%; note: 0% is about no effect
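TRHR-expressing cells loaded with fluo-8 calcium dye were read kinetically (ex 480/em 530) during compound addition, then stimulated with an EC20 of TRH (10 nM final). Enhancement of the Gq-mediated intracellular calcium response was scored.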
D1 ag: Allosteric Agonists of the Human D1 Dopamine Receptor: qHTS; D(1A) dopamine receptor (Homo sapiens), P21728; activation, % at 2 µM; AID 504660, 2011; 1% of 360,000 active; HEK293 T-REx D1 cells, calcium flux, agonist mode; in the data active = activation above about 30%; note: 0% is about no effect
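Tetracycline-induced HEK293 TREx D1 cells, force-coupled to calcium signalling, were dye-loaded with a no-wash calcium kit. Compound was pin-added after a 10 s baseline. Fluorescence was read kinetically at 1 cycle/s for 180 s, with calcium rises flagged as agonism.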
D1 antagonist: Antagonist of Human D 1 Dopamine Receptor: qHTS; HEK293 TREx D1 cells, calcium flux, dopamine EC80; stronger effect = lower value; activity change, negative = inhibition, % at 10 µM; AID 504652, 2011; 3.2% of 360,000 active; in the data active = activity change below about -30%; note: % is set by controls: 0 for no effect and ±100 for the full control effect
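After overnight tetracycline induction at 30 C, force-coupled D1 HEK293 cells took up a no-wash calcium dye at room temperature. Compounds were added and monitored 180 s, and the response to EC80 dopamine was then recorded.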
TRHR enhancer-2: qHTS for Small Molecule Agonists and Allosteric Enhancers of Human TRH Receptor: Confirmation Screen for Enhancers | TRH receptor cell assay, enhancer confirmation qHTS | shares compounds with TRHR enhancer-1 | 970 tested, under 10 active | activity change, negative = inhibition, % at 46.1 µM | AID 493076, 2011;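 note: compound effect scored on response to added TRH at EC20 of 10 nM; 0% is about no effect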
TRHR agonist-2: qHTS for Small Molecule Agonists and Allosteric Enhancers of Human TRH Receptor: Confirmation Screen for Agonists; 8% of 970 active; AID 493078, 2011; TRHR-expressing cells, agonist activation read-out; Potency, µM (highest dose often 46.1 µM), without a hit: at the highest dose activation, actives largely listed as activators; shares compounds with TRHR enhancer-1; note: potency is the fitted concentration of half-maximal effect; 0% is about no effect; nearly all actives have a fitted effect of over 75% in size
Starred values were filed as active, the others as inactive; ? = inconclusive; nt = no result shown; ! = a repeat was not active. Unless noted, calls come from the whole dose curve; as a rule, active = well fitted curve in the direction sought with a large enough effect; inconclusive = small, poorly fitted or top-dose-only effect, or another doubt; inactive = no such curve, though single readings can be large; an effect the other way counts as inactive or inconclusive.

SMILES | USP1-UAF1 inh | TRHR agonist-1 | D1 PAM | TRHR enhancer-1 | D1 ag | D1 antagonist | TRHR enhancer-2 | TRHR agonist-2
Cc1cc(C)cc(N2CCn3c2nc2c3c(=O)n(CCc3ccccc3)c(=O)n2C)c1 | -19% | 0 | -2 | 8 | -1 | 2 | nt | nt
O=C(NC(=S)Nc1cccc2c(O)cccc12)c1ccccc1[N+](=O)[O-] | -20% | 0 | 0 | 50* | 0 | 2 | -2 | 0%
CCc1ccc2occ(CC(=O)Nc3ccc(C)c(C)c3)c2c1 | -8% | -1 | -2 | 63* | 15 | -1 | -5 | 6%
CCCCOC(=O)c1ccc(O)cc1 | -25% | 0 | -3 | -1 | -4 | 7 | nt | nt
Cc1nn(-c2ccccc2)c2sc(C(=O)Nc3cccc(O)c3)cc12 | ? | 1 | 0 | 10 | 1 | -3 | nt | nt
COc1cc(/C=C2\SC(=S)N(Nc3ncc(C(F)(F)F)cc3Cl)C2=O)ccc1O | -23% | 47* | -1 | 26 | 97* | 9 | 1 | ?
CCOc1ccc(-c2nnc(SCC(=O)NC3CCCCC3)nc2-c2ccc(OCC)c(OC)c2)cc1OC | ? | 0 | 4 | -3 | 1 | 16 | nt | nt
CN(CC(=O)Nc1cccc(F)c1)C(=O)c1cccc2ccccc12 | -9% | 0 | nt | 2 | 6 | -8 | nt | nt
CN(C)c1ccc(C(C(=O)NCC2CCCO2)N(C(=O)c2snc(C(N)=O)c2N)c2ccc3c(c2)OCO3)cc1 (configuration not stated) | -22% | -1 | 8 | 53* | 4 | 8 | -4 | 0%
CC(C(=O)Nc1ccc(F)c(F)c1F)N(C)CCOc1ccccc1 (configuration not stated) | -15% | 0 | -11 | 46* | 1 | -17 | -8 | 1%
Cc1ccc(NC(=O)Cn2c(=O)n(CCc3ccccc3)c(=O)c3c4c(sc32)CCCC4)c(C)c1 | ? | 2 | 2 | 11 | -1 | -14 | nt | nt
CC(C)(C)N(NC(=O)Nc1ccc(F)cc1)C(=O)c1ccccc1 | -4% | 0 | 3 | 3 | 5 | 14 | nt | nt
Cc1ccc(Cn2ccsc2=NC(=O)COC(=O)c2ccc(O)cc2O)cc1 | -13% | 0 | 2 | 5 | 11 | -23 | nt | nt
Cc1cccc(N(C(=O)c2snc(C(N)=O)c2N)C(C(=O)NC2CCCC2)c2ccncc2)c1 (configuration not stated) | -19% | 0 | -4 | 42* | 2 | -22 | -1 | 0%
O=C(c1ccc2c(c1)OCO2)C1CCCN(C(=O)c2cnn(Cc3ccccc3)c2)C1 (configuration not stated) | -13% | -1 | -6 | 41* | 1 | -5 | -7 | 0%
Cc1cc(C)cc(NC(=O)c2ccc3oc(=O)c(S(=O)(=O)c4ccc(F)cc4)cc3c2)c1 | -19% | 0 | -2 | -6 | 2 | -3 | nt | nt
Clc1ccc(C2=NN(c3ccccc3)C(c3ccco3)C2)cc1 (configuration not stated) | -19% | -4 | 5 | 8 | 5 | 16 | nt | nt
CCc1ccccc1NC(=O)Nc1cccs1 | -21% | 0 | -5 | -3 | 5 | -9 | nt | nt
COc1cccc(NC(=O)CSc2nnc(NC(=O)NC3CCCCC3)s2)c1 | -27% | 0 | -2 | 2 | -1 | nt | nt | nt
O=C(/C=C/c1ccccc1)NC(N1CCOCC1)C(Cl)(Cl)Cl (configuration not stated) | -8% | 0 | -3 | 45* | 0 | -34* | -6 | 6%
O=C(Nc1cccnc1)c1ccc(F)c(S(=O)(=O)N2CCOCC2)c1 | -18% | 2 | -2 | -5 | 2 | -5 | nt | nt
CCc1ccc(NC(=S)N2CCN(C)CC2)cc1 | -6% | 1 | 5 | 58* | 3 | 7 | 4 | -1%
Cc1ccc2scc(N3CCCCC3)c(=O)c2c1 | -21% | 0 | 0 | -5 | 0 | 8 | nt | nt
CCOc1ccc(C(=O)Nc2cccc(OCc3cc(=O)n4ccccc4n3)c2)cc1 | -20% | -1 | -3 | -7 | -2 | -17 | nt | nt
Cc1ccc(CNC(=O)Cn2c(=O)n(Cc3ccccc3)c(=O)c3c2c2cc(C)ccc2n3C)cc1 | -30% | 1 | -2 | 9 | 1 | 1 | nt | nt
SMILES | USP1-UAF1 inh | TRHR agonist-1 | D1 PAM | TRHR enhancer-1 | D1 ag | D1 antagonist | TRHR enhancer-2 | TRHR agonist-2
COc1ccc(N=C2O/C(=C/c3sc(=S)n(CC4CCCO4)c3O)N=C2C#N)cc1 (configuration not stated) | -14% | 2 | 11 | 43* | 3 | 2 | -3 | 4%
Cc1ccc(N(C)C(=O)c2cc(S(=O)(=O)N3CCc4ccccc43)cn2C)cc1 | -7% | -1 | -17 | -7 | 2 | -29 | nt | nt
Cc1[nH]nc2c1C1(C(=O)Nc3ccc([N+](=O)[O-])cc31)C(C#N)=C(N)O2 (configuration not stated) | -5% | 1 | -2 | 116* | -1 | nt | 3 | 4%
COc1ccccc1N1CCN(C(=O)CSc2nc3ccccc3nc2N2CCC(C)CC2)CC1 | -14% | 0 | 12 | 54* | 7 | 15 | -4 | 0%
COc1cccc(OCCn2c(-c3ccc(Cl)cc3)nc3ccccc3c2=O)c1 | ? | 1 | -1 | 4 | 2 | -2 | nt | nt
CC(CNC(=O)Cn1ncc2c3ccccc3n(Cc3cccc(Cl)c3)c2c1=O)c1ccccc1 (configuration not stated) | ? | 2 | -4 | 8 | 4 | 8 | nt | nt
CC(C)OCc1cc(CN2CCN(c3ccccc3)CC2)c(O)c2ncccc12 | -12% | -2 | -3 | -3 | -2 | 0 | nt | nt
Cc1ccc(O)c(C(=O)c2cc(C#N)c3nc4ccccc4n3c2)c1 | -20% | 42* | 8 | 1 | 62* | 7 | -2 | ?
CC(=O)Nc1ccc2c(c1)nc(CCNC(=O)c1ccccc1)n2C | -21% | -1 | 2 | 42* | -1 | 1 | 14 | -1%
CCSC1=C(C#N)C(c2ccc(OC)c(OC)c2)CC(=O)N1 (configuration not stated) | -6% | 0 | -3 | -2 | 6 | 0 | nt | nt
Cc1cc(Nc2cccc(C(F)(F)F)c2)nc2ccc(NC(=O)c3ccc(N(C)C)cc3)cc12 | -19% | 0 | 1 | -3 | -2 | 16 | nt | nt
